Experimental data published in publication PMC5540273 (PLoS ONE, 2017).

Tests used:
p38-delta = conditions: concentration: 1 μM, replicates: in singlicate; n = 1
p38-gamma = system: T1, p38-gamma; conditions: concentration: 1 μM, replicates: in singlicate; n = 1
T1 construct: gene MAPK12
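Further: KINOMEscan kinase panel screen.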

Cc1nnc(-c2ccc(C)c(-c3ccc(C(=O)O)cc3)c2)o1 [GW608005]
%Inh (p38-delta): 2% | %Inh (p38-gamma): 0%

CN1C(=O)C(Nc2cc(Cl)c(O)c(Cl)c2)=C(c2ccc(Cl)cc2)C1=O [SB-404321]
%Inh (p38-delta): 21% | %Inh (p38-gamma): 23%

Cc1ccc(-c2ccc3c(ccc4sc5c(c43)NC[C@@H](C)N=C5N(C)C)n2)cn1
%Inh (p38-delta): 10% | %Inh (p38-gamma): 14%

CCc1ccc(-c2ccc3c(c2)-c2nn(C)cc2S(=O)(=O)N3C)cc1
%Inh (p38-delta): 22% | %Inh (p38-gamma): 9%

Nc1ncnc2c1ncn2-c1cccc2ccccc12 [SKF-97184]
%Inh (p38-delta): 0% | %Inh (p38-gamma): 0%
